Test results reported in the supplement of paper PMC11732987, “Enantioselective OTUD7B fragment discovery through chemoproteomics screening and high-throughput optimisation” (Communications Chemistry, 2025).

Assays:
Assay in all cases: log2 ratio of Biotin-Ahx-Ub-VS probe labelling (fragment/DMSO); higher = less target engagement (more negative = stronger competition), active = hit call of the paper (q ≤ 0.05, log2 ratio ≤ -1)
Conditions in all cases: compound concentration: 200 uM; treatment time: 3 h
USP34 = USP34 (UniProt Q70CQ2)
USP34, sequence (Q70CQ2 whole entry, the tested form may be a part): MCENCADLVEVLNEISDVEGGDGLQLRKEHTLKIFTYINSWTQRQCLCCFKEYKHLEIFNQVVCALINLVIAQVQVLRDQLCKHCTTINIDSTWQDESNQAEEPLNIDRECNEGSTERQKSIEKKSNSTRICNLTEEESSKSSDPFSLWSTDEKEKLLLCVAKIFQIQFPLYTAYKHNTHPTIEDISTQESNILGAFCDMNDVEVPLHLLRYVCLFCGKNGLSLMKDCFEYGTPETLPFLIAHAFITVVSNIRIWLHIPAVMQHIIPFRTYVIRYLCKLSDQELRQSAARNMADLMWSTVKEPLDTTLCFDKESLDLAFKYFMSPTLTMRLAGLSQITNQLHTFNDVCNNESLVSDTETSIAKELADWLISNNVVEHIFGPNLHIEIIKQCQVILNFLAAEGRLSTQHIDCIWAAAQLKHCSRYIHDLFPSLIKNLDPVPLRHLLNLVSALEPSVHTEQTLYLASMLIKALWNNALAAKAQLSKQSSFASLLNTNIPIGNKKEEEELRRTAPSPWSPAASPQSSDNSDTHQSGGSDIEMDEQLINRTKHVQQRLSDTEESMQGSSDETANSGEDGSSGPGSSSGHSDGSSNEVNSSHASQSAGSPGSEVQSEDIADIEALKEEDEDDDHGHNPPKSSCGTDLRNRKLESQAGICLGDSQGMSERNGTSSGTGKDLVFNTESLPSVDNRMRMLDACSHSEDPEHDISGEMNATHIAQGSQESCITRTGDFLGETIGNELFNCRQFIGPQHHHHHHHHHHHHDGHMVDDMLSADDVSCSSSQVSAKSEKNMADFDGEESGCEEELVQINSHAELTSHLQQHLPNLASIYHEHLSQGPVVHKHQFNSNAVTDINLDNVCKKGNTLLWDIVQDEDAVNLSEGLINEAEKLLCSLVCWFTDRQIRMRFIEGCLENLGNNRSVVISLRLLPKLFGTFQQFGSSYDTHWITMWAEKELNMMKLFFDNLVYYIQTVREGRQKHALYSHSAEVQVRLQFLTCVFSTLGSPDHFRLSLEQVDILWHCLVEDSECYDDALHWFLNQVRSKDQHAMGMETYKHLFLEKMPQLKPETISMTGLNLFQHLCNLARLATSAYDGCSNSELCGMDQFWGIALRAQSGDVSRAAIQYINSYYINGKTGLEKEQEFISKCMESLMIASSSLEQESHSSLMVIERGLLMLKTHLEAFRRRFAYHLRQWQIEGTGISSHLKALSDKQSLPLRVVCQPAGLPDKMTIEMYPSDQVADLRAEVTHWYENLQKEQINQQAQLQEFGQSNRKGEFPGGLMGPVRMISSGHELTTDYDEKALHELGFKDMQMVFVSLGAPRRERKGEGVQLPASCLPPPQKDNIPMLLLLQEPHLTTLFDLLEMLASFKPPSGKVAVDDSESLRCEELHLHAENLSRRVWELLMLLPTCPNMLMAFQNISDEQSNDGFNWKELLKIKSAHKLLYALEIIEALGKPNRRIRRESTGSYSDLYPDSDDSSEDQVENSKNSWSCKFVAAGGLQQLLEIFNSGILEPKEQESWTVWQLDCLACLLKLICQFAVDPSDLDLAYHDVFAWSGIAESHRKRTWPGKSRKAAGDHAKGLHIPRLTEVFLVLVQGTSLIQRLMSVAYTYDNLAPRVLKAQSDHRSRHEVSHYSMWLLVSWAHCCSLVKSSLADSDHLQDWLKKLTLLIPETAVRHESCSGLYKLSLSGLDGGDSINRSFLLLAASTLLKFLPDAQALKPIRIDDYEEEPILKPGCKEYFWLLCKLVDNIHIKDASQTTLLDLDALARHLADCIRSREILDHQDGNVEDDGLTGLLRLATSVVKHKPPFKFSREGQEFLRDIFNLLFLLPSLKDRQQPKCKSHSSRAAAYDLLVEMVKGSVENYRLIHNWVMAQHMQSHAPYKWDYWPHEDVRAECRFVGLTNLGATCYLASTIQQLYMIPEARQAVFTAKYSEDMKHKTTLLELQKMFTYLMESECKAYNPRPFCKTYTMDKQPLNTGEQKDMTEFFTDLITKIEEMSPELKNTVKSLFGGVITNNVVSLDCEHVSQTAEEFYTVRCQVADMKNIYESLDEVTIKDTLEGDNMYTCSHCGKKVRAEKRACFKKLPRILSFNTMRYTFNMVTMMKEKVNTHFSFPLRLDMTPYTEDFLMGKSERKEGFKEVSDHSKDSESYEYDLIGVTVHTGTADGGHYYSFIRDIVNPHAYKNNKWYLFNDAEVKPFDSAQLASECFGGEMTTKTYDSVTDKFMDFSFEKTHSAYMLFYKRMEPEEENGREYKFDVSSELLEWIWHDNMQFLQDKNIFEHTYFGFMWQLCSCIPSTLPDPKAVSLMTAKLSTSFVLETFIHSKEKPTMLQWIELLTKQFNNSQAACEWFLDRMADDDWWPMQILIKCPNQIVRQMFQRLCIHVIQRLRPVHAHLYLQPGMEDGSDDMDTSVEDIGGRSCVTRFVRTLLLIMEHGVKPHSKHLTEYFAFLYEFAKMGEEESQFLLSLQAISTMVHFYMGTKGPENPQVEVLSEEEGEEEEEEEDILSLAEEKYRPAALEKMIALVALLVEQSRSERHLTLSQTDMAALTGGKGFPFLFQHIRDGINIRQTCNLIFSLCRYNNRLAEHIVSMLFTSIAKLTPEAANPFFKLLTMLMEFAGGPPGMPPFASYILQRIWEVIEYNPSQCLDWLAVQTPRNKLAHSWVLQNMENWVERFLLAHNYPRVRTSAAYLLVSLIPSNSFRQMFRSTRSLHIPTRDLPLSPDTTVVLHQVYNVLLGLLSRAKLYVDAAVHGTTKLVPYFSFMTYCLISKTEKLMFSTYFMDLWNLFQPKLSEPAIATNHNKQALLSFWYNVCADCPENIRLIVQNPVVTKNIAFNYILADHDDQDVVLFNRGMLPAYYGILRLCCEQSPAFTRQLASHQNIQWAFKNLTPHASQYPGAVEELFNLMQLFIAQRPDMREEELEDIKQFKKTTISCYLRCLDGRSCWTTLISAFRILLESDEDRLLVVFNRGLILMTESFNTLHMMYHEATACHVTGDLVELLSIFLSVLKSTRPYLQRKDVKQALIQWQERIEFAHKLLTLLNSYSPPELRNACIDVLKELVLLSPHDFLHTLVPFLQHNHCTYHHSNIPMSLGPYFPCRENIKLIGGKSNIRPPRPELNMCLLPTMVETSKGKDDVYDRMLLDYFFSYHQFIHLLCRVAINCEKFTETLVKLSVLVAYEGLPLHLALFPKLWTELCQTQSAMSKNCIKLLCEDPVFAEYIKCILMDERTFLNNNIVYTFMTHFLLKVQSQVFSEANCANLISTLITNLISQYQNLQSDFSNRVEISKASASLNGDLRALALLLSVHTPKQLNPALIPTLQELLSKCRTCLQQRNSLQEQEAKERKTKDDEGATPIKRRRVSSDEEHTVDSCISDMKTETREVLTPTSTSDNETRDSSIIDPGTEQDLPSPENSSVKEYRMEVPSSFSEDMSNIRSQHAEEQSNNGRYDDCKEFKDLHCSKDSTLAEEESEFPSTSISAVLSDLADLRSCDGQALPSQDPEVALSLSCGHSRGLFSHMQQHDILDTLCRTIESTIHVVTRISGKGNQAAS
Outline: (§1)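 HEK293T lysate in Tris/CHAPS/IGEPAL buffer with protease inhibitors (495 µg per sample) was given fragment at 200 µM or vehicle for 3 h, in triplicate. It then received Biotin-Ahx-Ub-VS at 0.5 µM final for 1 h. Labelled DUBs were NeutrAvidin-enriched, digested with LysC and trypsin, and run by diaPASEF LC-MS/MS. Values are average log2 fragment/vehicle ratios by unpaired t-test on global-median-normalised Spectronaut quantities of proteins with ≥2 unique peptides.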

USP36 = target: T1, USP36 (UniProt Q9P275)
T1 sequence (whole entry): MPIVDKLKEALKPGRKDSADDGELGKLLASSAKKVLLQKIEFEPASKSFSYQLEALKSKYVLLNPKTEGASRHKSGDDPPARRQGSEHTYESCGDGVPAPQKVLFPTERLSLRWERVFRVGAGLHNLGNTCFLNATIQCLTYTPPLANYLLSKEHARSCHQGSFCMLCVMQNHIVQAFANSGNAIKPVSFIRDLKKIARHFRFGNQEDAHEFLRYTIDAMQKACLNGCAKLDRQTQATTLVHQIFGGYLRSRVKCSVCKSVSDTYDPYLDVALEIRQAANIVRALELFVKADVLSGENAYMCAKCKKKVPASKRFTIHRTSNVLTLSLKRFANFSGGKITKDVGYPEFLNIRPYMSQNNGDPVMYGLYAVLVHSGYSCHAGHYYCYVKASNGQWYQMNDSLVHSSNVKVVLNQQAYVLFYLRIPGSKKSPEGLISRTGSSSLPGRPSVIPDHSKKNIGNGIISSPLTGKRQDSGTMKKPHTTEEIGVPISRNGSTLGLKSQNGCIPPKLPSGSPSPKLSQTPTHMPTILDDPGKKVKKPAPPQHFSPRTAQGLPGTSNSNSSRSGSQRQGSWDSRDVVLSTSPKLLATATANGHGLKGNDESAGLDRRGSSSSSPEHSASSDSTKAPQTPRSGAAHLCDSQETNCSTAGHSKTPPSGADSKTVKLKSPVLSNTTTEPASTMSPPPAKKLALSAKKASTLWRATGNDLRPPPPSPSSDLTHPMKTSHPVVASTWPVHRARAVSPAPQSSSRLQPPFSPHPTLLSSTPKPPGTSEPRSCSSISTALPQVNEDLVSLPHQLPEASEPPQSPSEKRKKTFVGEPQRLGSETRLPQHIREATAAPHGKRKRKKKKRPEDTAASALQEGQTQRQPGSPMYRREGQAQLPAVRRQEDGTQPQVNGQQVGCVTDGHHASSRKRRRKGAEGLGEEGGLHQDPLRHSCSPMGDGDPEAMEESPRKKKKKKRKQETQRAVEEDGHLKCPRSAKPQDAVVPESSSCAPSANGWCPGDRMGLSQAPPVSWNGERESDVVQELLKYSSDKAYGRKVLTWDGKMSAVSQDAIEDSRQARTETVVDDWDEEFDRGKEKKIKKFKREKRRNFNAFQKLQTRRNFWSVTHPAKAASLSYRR
Outline: as §1

USP38 = target: T2, USP38 (UniProt Q8NB14)
T2 sequence (whole entry): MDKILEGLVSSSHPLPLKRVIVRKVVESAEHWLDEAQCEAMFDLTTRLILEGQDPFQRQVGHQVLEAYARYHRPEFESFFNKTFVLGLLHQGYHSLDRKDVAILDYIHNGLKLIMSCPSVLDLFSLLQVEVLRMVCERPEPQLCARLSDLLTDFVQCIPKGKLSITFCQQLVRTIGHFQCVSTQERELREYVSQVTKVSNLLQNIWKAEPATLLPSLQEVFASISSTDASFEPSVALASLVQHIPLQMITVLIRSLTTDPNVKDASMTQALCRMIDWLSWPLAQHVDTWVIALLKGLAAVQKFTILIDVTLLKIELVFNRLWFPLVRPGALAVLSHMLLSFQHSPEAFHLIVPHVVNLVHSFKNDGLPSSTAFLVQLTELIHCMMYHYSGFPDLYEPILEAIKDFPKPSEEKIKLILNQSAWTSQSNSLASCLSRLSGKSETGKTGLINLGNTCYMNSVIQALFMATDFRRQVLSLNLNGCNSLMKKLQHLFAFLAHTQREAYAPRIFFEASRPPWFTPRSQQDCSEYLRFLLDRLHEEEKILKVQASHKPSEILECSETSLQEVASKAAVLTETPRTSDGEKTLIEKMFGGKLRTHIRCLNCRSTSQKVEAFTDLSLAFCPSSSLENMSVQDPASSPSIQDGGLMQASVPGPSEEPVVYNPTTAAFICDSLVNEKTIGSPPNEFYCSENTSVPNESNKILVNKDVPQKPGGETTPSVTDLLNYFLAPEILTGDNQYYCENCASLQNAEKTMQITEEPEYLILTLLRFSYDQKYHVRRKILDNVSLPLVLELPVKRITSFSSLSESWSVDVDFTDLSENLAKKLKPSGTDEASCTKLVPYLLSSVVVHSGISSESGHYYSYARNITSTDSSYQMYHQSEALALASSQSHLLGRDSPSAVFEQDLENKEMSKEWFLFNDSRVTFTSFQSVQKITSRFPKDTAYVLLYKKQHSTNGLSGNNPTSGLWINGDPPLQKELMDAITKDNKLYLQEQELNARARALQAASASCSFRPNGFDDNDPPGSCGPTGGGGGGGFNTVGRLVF
Outline: as §1

USP39 = target: T3, USP39 (UniProt Q53GS9)
T3 sequence (whole entry): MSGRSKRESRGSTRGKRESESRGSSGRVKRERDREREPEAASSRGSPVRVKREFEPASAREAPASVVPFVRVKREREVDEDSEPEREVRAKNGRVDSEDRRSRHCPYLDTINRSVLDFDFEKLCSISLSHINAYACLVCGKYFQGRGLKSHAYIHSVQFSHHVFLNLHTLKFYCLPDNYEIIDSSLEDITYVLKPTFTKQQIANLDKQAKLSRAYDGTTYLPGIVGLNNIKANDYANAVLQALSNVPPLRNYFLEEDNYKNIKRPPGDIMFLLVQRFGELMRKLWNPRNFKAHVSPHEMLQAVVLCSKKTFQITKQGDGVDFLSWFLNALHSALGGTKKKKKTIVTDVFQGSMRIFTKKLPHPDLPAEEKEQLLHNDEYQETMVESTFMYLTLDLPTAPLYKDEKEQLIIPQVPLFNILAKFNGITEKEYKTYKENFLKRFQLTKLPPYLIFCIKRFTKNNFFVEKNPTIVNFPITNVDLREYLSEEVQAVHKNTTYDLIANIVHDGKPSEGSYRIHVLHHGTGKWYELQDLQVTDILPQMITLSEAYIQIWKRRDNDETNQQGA
Outline: as §1

USP4 = target: T4, USP4 (UniProt Q13107)
T4 sequence (whole entry): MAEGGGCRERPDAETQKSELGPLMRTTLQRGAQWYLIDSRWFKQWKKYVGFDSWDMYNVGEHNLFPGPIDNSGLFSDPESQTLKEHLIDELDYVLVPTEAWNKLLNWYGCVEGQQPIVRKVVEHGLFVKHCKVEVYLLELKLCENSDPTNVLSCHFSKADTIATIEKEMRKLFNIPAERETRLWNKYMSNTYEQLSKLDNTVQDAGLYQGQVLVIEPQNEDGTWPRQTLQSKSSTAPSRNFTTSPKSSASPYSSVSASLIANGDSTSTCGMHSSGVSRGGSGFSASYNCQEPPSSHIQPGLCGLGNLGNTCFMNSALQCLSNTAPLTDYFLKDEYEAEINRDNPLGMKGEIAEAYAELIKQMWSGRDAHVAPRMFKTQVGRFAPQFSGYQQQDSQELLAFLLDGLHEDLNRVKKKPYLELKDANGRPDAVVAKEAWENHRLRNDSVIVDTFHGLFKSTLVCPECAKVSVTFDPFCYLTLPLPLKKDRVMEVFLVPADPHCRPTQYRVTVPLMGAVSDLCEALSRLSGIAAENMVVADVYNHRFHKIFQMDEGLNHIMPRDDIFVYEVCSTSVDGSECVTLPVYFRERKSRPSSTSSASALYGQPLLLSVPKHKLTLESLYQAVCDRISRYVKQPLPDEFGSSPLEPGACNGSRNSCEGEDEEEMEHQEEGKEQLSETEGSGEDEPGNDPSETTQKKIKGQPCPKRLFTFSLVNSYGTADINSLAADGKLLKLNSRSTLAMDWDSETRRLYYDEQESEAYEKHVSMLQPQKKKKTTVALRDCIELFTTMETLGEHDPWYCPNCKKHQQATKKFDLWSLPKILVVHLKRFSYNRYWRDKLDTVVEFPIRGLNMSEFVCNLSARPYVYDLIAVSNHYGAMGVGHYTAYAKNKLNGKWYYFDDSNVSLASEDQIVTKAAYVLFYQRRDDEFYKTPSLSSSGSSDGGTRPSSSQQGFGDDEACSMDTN
Outline: as §1

Measured: log2 ratio of Biotin-Ahx-Ub-VS probe labelling

Cc1ccc(C(=O)NCCNC(=O)CCl)cc1
inactive: USP34 -0.0636 | USP36 0.0541 | USP38 -0.00607 | USP39 -0.0936 | USP4 -0.258
